Holding throughout (assay): NCI-60 one-dose screen, 48 h (100 = growth as untreated, 0 = no growth, -100 = all killed)
One test concerns SK-MEL-2 melanoma. The settings on record: 10 µM unless noted.
For the next test, the system named is EKVX NSCLC. The settings on record: 10 µM unless noted.
The next test concerns SN12C renal. The conditions noted are these: 10 µM unless noted.
A further test concerns UO-31 renal. The settings on record: 10 µM unless noted.
A further test relates to TK-10 renal. The settings on record: 10 µM unless noted.
The subject of another test is ACHN renal. The settings on record: 10 µM unless noted.
Another test has as its system CAKI-1 renal. The settings on record: 10 µM unless noted.
Another test has as its system A498 renal. The conditions noted are these: 10 µM unless noted.
The subject of another test is CCRF-CEM leukemia. The settings on record: 10 µM unless noted.
The next test concerns MOLT-4 leukemia. The conditions noted are these: 10 µM unless noted.
For a further test, the system named is SR leukemia. The settings on record: 10 µM unless noted.
The test system of the next test is RPMI-8226 leukemia. The conditions noted are these: 10 µM unless noted.
The subject of another test is OVCAR-8 ovarian. The settings on record: 10 µM unless noted.
For the next test, the system named is OVCAR-5 ovarian. The conditions noted are these: 10 µM unless noted.
The next test relates to OVCAR-4 ovarian. The settings on record: 10 µM.
In the next test the test system is SK-OV-3 ovarian. The conditions noted are these: 10 µM unless noted.
The next test deals with IGROV1 ovarian. The settings on record: 10 µM unless noted.
For the next test, the system named is OVCAR-3 ovarian. The conditions noted are these: 10 µM unless noted.
The subject of a further test is HS 578T breast. The conditions noted are these: 10 µM unless noted.
In another test the test system is NCI/ADR-RES ovarian. The settings on record: 10 µM unless noted.

This is an account of results in PubChem BioAssay (NCI).

About 83,000 compounds went through this panel and 20% of them were active in at least one assay; those are over-represented in the sample as a whole.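 Method: cells in 96-well plates; compound added at one concentration; 48 h incubation; percent growth measured; values under 10 scored active.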 Values without a mark were called inactive. Activity calls are given as the source filed them.

For `COc1ccc2[nH]c(C(=O)N3CCN(C(=O)OCc4ccc5c(Br)cc(Br)c(O)c5n4)CC3)cc2c1`, the growth in the test on SK-MEL-2 melanoma was -89.5% (active); in the test on EKVX NSCLC, -76% (active); in the test on SN12C renal, -86.8% (active); in the test with UO-31 renal, -100% (active); with TK-10 renal, -99.5% (active); in the test on ACHN renal it was -100% (active). Besides, the growth in the test on CAKI-1 renal is -96% (active); in the test with A498 renal it was -97% (active); with CCRF-CEM leukemia, -11.8% (active); in the test with MOLT-4 leukemia it was -22.3% (active); in the test with SR leukemia, 4.37% (active); in the test on RPMI-8226 leukemia, -38.9% (active). In addition, the growth with OVCAR-8 ovarian was -73.2% (active); in the test on OVCAR-5 ovarian, -89.3% (active); in the test on OVCAR-4 ovarian, -85.2% (active); in the test with SK-OV-3 ovarian, -70.7% (active); in the test on IGROV1 ovarian it was -90.7% (active); with OVCAR-3 ovarian, -93.9% (active). The growth is -22.5% (active) in the test with HS 578T breast and -17.4% (active) with NCI/ADR-RES ovarian.
Regarding `NNC(=O)c1ccc(C(=O)NN)cc1`, the growth in the test on SK-MEL-2 melanoma is 122%; in the test on EKVX NSCLC it was 101%; with SN12C renal, 109%; in the test with UO-31 renal it was 87.1%; with TK-10 renal it was 105%; with ACHN renal, 111%. Further, the growth is 105% in the test with CAKI-1 renal; 70.2% with A498 renal; 94.4% with CCRF-CEM leukemia; 130% in the test with MOLT-4 leukemia; 126% in the test on SR leukemia; 104% with RPMI-8226 leukemia. Also, the growth with OVCAR-8 ovarian is 84.9%; in the test with OVCAR-5 ovarian it was 113%; in the test on OVCAR-4 ovarian, 127%; in the test with SK-OV-3 ovarian, 119%; with IGROV1 ovarian, 116%; in the test with OVCAR-3 ovarian, 112%. In the test on HS 578T breast, the growth was 97.9%.
Turning to `CN(C)CCCNc1nc(-c2cccc(C(Cl)(Cl)Cl)c2)nc(C(Cl)(Cl)Cl)n1`, the growth in the test with SK-MEL-2 melanoma is 99%; in the test on EKVX NSCLC it was 104%; in the test with SN12C renal it was 102%; with UO-31 renal, 83.5%; in the test with TK-10 renal, 115%; in the test on ACHN renal, 108%. The growth was 98.2% in the test with CAKI-1 renal; 65.9% in the test with A498 renal; 98.3% in the test with CCRF-CEM leukemia; 84.4% in the test with MOLT-4 leukemia; 77.8% with SR leukemia; 99.5% with RPMI-8226 leukemia. In addition, the growth is 101% in the test on OVCAR-8 ovarian; 106% in the test with OVCAR-5 ovarian; 107% with OVCAR-4 ovarian; 111% in the test with SK-OV-3 ovarian; 94.4% in the test on IGROV1 ovarian; 117% in the test on OVCAR-3 ovarian. Besides, the growth with HS 578T breast was 91.8%.
As to `Nc1nc(Nc2ccccc2)c2ncn(Cc3ccc4c(c3)OCO4)c2n1`, the growth was 12.2% with SK-MEL-2 melanoma; 48.7% with EKVX NSCLC; 43% with SN12C renal; 49.3% in the test on UO-31 renal; 63.3% with TK-10 renal; 56.7% in the test on ACHN renal. Besides, the growth in the test on CAKI-1 renal is 31.5%; in the test on A498 renal, 39.8%; in the test on CCRF-CEM leukemia, 66.8%; in the test with MOLT-4 leukemia, 13.4%; with SR leukemia, 13.6%; with RPMI-8226 leukemia, 30.6%. Also, the growth in the test on OVCAR-8 ovarian was 55.1%; with OVCAR-5 ovarian, 71.5%; with OVCAR-4 ovarian, 66.9%; in the test with SK-OV-3 ovarian it was 51.2%; with IGROV1 ovarian it was 64.2%; in the test on OVCAR-3 ovarian, 24.1%. The growth with HS 578T breast is 42.8%; in the test with NCI/ADR-RES ovarian, 9.58% (active).
Consider `O=S(=O)(NCCCNc1nccc(-c2c(-c3cccc(F)c3)nc3occn23)n1)c1cccc2ccccc12`, for which the growth is 47.3% with SK-MEL-2 melanoma; 47.3% in the test on EKVX NSCLC; 43.3% with SN12C renal; 17.6% with UO-31 renal; 55.6% with TK-10 renal; 29.5% in the test with ACHN renal. Moreover, the growth is 20.5% in the test with CAKI-1 renal; 28.9% in the test with A498 renal; 25.9% in the test with CCRF-CEM leukemia; 5.16% (active) with MOLT-4 leukemia; 50.7% in the test with SR leukemia; 28.2% with RPMI-8226 leukemia. Further, the growth in the test on OVCAR-8 ovarian is 42.1%; in the test on OVCAR-5 ovarian, 66.7%; in the test with OVCAR-4 ovarian it was 34.6%; in the test on SK-OV-3 ovarian, 55.6%; in the test with IGROV1 ovarian, 14.4%; in the test on OVCAR-3 ovarian, 56.3%. Further, the growth was 23.4% in the test with HS 578T breast and 48.2% with NCI/ADR-RES ovarian.
On to `c1ccc(-c2n[nH]c(-c3ccccn3)n2)nc1`, for which the growth is 108% with SK-MEL-2 melanoma; 98.5% in the test on EKVX NSCLC; 111% with SN12C renal; 93.8% in the test on UO-31 renal; 116% in the test with TK-10 renal; 107% with ACHN renal. The growth in the test with CAKI-1 renal was 81.1%; in the test on A498 renal it was 224%; with CCRF-CEM leukemia it was 103%; with MOLT-4 leukemia, 128%; in the test on SR leukemia it was 127%; with RPMI-8226 leukemia, 104%. Moreover, the growth was 107% with OVCAR-8 ovarian; 100% in the test on OVCAR-5 ovarian; 103% with OVCAR-4 ovarian; 108% in the test on SK-OV-3 ovarian; 116% in the test on IGROV1 ovarian; 144% in the test on OVCAR-3 ovarian. The growth with HS 578T breast is 139%; in the test on NCI/ADR-RES ovarian it was 90.4%.
Turning to `COc1ccc2c(c1)C(C)Cc1c(Cl)ncnc1N2C` (stereo not drawn), the growth with SK-MEL-2 melanoma is -29.4% (active); in the test on EKVX NSCLC it was 12.4%; in the test on SN12C renal, -0.561% (active); in the test on UO-31 renal, 16.9%; in the test with TK-10 renal, 13%; in the test with ACHN renal it was 9.12% (active). The growth with CAKI-1 renal is 2.36% (active); with A498 renal, -39.3% (active); in the test with CCRF-CEM leukemia it was 13.8%; in the test on MOLT-4 leukemia, 1.59% (active); in the test on SR leukemia, -2.06% (active); with RPMI-8226 leukemia, -2.61% (active). The growth in the test on OVCAR-8 ovarian is 7% (active); in the test with OVCAR-5 ovarian, 41.5%; with OVCAR-4 ovarian it was 7.09% (active); with SK-OV-3 ovarian, 12.2%; in the test on IGROV1 ovarian it was 23.7%; in the test on OVCAR-3 ovarian, 2.22% (active). Moreover, the growth was 16.9% in the test on HS 578T breast and 2.03% (active) with NCI/ADR-RES ovarian.
Regarding `COc1ccc(C=C2c3ccccc3-c3ccccc32)cc1`, the growth in the test with SK-MEL-2 melanoma was 54.9%; in the test on EKVX NSCLC, 66.8%; in the test with SN12C renal, 61.6%; with UO-31 renal, 54.3%; in the test with TK-10 renal, 68.6%; with ACHN renal it was 58.4%. In addition, the growth is 49% in the test on CAKI-1 renal; 15.7% with A498 renal; 57.7% in the test with CCRF-CEM leukemia; 52.3% in the test on MOLT-4 leukemia; 23.4% in the test on SR leukemia; 68.2% in the test on RPMI-8226 leukemia. Moreover, the growth is 67.1% in the test with OVCAR-8 ovarian; 92.4% in the test on OVCAR-5 ovarian; 80.2% with OVCAR-4 ovarian; 60.6% in the test on SK-OV-3 ovarian; 58.3% in the test on IGROV1 ovarian; 18% with OVCAR-3 ovarian. The results for the growth with HS 578T breast and with NCI/ADR-RES ovarian were 56.3% and 20.2%, respectively.
